# Measurements as given in PubChem BioAssay (NCATS).
# Results filed as inconclusive are left out. The source made the active and inactive calls. Calls follow the shape of the dose curve; as a rule, active = well fitted activation curve with a large enough effect; inconclusive = small, poorly fitted or top-dose-only effect; inactive = no such curve, though single readings can be large or run the other way.
# Molecular target: Cellular tumor antigen p53 (Homo sapiens) (UniProt P04637)
# Experiment: Primary qHTS for small molecule compounds that upregulate eGFP-tagged delta133p53alpha (in N-terminal) cells. (AID 2060322); also: nearly all actives have a fitted effect of over 75% in size;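 as to activation: series mostly up to about 56 µM; 0% = DMSO vehicle and 100% = reference activator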
# Settings: NCI-H358 eGFP-delta133p53alpha fluorescence, 24 h; activation: hits give high values
# Summary of the method: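 NCI-H358 cells pre-induced 24 h with 10 ng/ml doxycycline to express N-terminal eGFP-delta133p53alpha, then dosed 24 h at 37C without doxycycline; fixed, Hoechst-stained, GFP intensity by laser scanning cytometry, normalized to DMSO (0%) and 57.5 uM 5-azacytidine (100%).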
# Potency is read from the fitted curve at half-maximal effect.
# Chain of Cellular tumor antigen p53 (Homo sapiens) (P04637 whole entry, looked up): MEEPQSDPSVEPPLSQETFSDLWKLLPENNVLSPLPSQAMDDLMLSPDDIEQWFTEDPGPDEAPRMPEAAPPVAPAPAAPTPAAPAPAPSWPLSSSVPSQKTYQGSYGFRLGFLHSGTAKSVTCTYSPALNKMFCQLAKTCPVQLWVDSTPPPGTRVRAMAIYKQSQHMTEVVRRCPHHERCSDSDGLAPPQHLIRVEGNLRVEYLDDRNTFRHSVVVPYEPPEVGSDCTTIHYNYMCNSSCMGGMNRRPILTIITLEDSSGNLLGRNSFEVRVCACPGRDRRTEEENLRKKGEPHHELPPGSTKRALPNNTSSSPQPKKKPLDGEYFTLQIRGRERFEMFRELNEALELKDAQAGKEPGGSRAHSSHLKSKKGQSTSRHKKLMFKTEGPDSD
SMILES,activation,Potency
COP(=S)(OC)Oc1ccc(Sc2ccc(OP(=S)(OC)OC)cc2)cc1,-14.2% (inactive),
NC(=O)c1cc([N+](=O)[O-])cc([N+](=O)[O-])c1,0.837% (inactive),
CN1C(=O)CN=C(c2ccccc2)c2cc(Cl)ccc21,-7.34% (inactive),
CC(C(O)c1ccccc1)N(C)C/C=C/c1ccccc1 (centres undefined),-4.18% (inactive),
CCN1CCCC1CNC(=O)C(O)(c1ccccc1)c1ccccc1 (centres undefined),-15.1% (inactive),
CN1C(=O)NC(=O)C(C)(C2=CCCCC2)C1=O (centres undefined),3.35% (inactive),
COP(=S)(OC)Oc1ccc(S(=O)(=O)N(C)C)cc1,5.86% (inactive),
C1=C2CCCN[C@H]2[C@@H]2C[C@H]1[C@@H]1CCCCN1C2,1.08% (inactive),
C[N+](C)(C)CCOC(=O)C(O)(c1ccccc1)c1ccccc1,16.4% (inactive),
O=C(Nc1ccc(Br)cc1)c1cc(Br)cc(Br)c1O,29.9% (inactive),
CCC(=O)C(CCN(C)C)(c1ccccc1)c1ccccc1,,13.8 µM (active)
NC1=NC(=O)C(c2ccccc2)O1 (centres undefined),0.565% (inactive),
NC(=O)OCCCc1ccccc1,-0.565% (inactive),
COc1ccc2c(c1)CN(C)CC2c1ccc(Cl)c(Cl)c1 (centres undefined),10.8% (inactive),
CCOC(=O)C1(c2ccccc2)CCN(CCc2ccc(N)cc2)CC1,-6.69% (inactive),
C[C@]12CC[C@H]3[C@@H](CC[C@@]45O[C@H]4C(O)=C(C#N)C[C@]35C)[C@H]1CC[C@H]2O,,21.7 µM (active)
C[C@]12CCC(=O)C=C1CC[C@@H]1[C@@H]2CC[C@]2(C)C(=O)CC[C@@H]12,7.34% (inactive),
CCC(OC(C)=O)C(CC(C)NC)(c1ccccc1)c1ccccc1 (centres undefined),,28.5 µM (active)
CC(C)NCC(O)c1ccc(N)c(C#N)c1 (centres undefined),1.69% (inactive),
Fc1cc(Br)ccc1CBr,-29.9% (inactive),

SMILES,activation,Potency
Cc1cccc(Cc2cnc[nH]2)c1C,-0.837% (inactive),
O=C(NC(=O)c1c(F)cccc1F)Nc1cc(Cl)c(OC(F)(F)C(F)C(F)(F)F)cc1Cl (centres undefined),-13.4% (inactive),
COC(=O)c1cncn1C(C)c1ccccc1 (centres undefined),-29.3% (inactive),
OC(c1ccccc1)(c1ccccc1)C1CCNCC1,-13.4% (inactive),
COP(=S)(OC)Oc1ccc(SC)c(C)c1,-15.9% (inactive),
CN1CCC(N(Cc2ccccc2)c2ccccc2)CC1,10.7% (inactive),
Oc1ccc(Cl)cc1,-7.34% (inactive),
COP(=S)(OC)SCN1C(=O)c2ccccc2C1=O,,21.9 µM (active)
CCC1(c2ccccc2)CCC(=O)NC1=O (centres undefined),4.18% (inactive),
CC1(C)C(C=C(Cl)Cl)C1C(=O)OC(C#N)c1cccc(Oc2ccccc2)c1 (centres undefined),-23.2% (inactive),
C#CCOC(C(=O)OCCN(C)C)(c1ccccc1)c1ccccc1,-6.21% (inactive),
CCN(Cc1ccc(Cl)nc1)/C(=C/[N+](=O)[O-])NC,-24.3% (inactive),
Clc1ccc(C(c2ccc(Cl)cc2)C(Cl)(Cl)Cl)cc1,-11.9% (inactive),
CC(C)(O)C=CC(=O)[C@](C)(O)[C@H]1[C@H](O)C[C@]2(C)[C@@H]3CC=C4[C@@H](C=C(O)C(=O)C4(C)C)[C@]3(C)C(=O)C[C@@]12C,,34.3 µM (active)
COc1ccc(C(c2ccc(OC)cc2)C(Cl)(Cl)Cl)cc1,-10.7% (inactive),
CCC(=O)CCCCC[C@@H]1NC(=O)[C@H]2CCCCN2C(=O)[C@H]([C@@H](C)CC)NC(=O)[C@H](Cc2cn(OC)c3ccccc23)NC1=O,-11.2% (inactive),
CCCCOC(=O)c1ccccc1C(=O)OCc1ccccc1,-2.82% (inactive),
CC(C)(C)[C@]1(O)C[C@@H]2OC(=O)C[C@@]23C(=O)O[C@@H]2OC(=O)[C@H](O)C213 (some centres undefined),7.05% (inactive),
Oc1cc(Cl)ccc1Oc1ccc(Cl)cc1Cl,,51.4 µM (active)
